# From PMC7862700, “An all-to-all approach to the identification of sequence-specific readers for epigenetic DNA modifications on cytosine”
# Columns and labels:
# Experiment in all cases: DAPPL (digital affinity profiling via proximity ligation, sequencing); 10 mM Tris-HCl pH 7.5, 50 mM NaCl, 1 mM DTT, 4% glycerol, room temperature, 30 min; GST-TFs on glutathione beads, 16-mer random dsDNA library, 0.1% formaldehyde crosslink after washing; high values mean tight binding
# [1] = biological target: T1, FLI1 (Homo sapiens, UniProt Q01543 1-452); conditions: protein: recombinant; tags: N-terminal GST; dsDNA, one strand shown
# T1 sequence: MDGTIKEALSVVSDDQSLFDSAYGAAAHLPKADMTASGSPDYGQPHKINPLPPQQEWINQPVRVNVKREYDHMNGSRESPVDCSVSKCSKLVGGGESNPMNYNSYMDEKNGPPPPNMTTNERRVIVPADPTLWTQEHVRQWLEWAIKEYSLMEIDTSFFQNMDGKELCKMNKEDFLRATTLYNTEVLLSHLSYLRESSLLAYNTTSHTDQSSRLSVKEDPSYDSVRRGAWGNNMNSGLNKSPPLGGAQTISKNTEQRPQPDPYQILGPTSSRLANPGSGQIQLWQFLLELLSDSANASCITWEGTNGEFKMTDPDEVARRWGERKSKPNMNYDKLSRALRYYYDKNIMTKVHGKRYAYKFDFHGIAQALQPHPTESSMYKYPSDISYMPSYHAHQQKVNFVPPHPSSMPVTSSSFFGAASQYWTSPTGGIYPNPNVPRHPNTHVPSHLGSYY
# Procedure, shortened: (§1)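 The binding signal reported is, for every hexamer, its read frequency for a factor over its read frequency for the tag-only sample. Reads came from pools of yeast-expressed, GST-fused human transcription factors on glutathione beads, barcoded with DNA and mixed with that sample, which were incubated with 200 nmole of a random double-stranded 16-mer DNA library in Tris/NaCl/DTT/glycerol buffer at room temperature for 30 min. After washing, the pools were crosslinked with 0.1% formaldehyde, proximity-ligated with BsaI/T4 ligase for 1 h at 37 °C, PCR-amplified and sequenced on an Illumina NextSeq500.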
# [2] = biological target: T2, ELK1 (Homo sapiens, UniProt P19419 1-428); conditions: protein: recombinant; tags: N-terminal GST; dsDNA, one strand shown
# T2 sequence: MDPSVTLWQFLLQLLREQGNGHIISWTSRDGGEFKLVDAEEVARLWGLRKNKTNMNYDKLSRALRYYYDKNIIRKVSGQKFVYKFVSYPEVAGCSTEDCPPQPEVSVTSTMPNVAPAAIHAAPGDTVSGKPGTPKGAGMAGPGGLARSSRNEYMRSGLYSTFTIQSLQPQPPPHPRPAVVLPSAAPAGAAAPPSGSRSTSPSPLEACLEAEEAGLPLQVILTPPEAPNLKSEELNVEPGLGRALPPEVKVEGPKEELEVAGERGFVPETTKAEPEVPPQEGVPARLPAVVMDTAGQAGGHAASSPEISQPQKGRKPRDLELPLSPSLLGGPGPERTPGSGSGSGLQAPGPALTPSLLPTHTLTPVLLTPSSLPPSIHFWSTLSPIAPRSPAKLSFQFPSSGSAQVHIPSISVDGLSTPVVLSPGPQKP
# Procedure, shortened: as §1
# [3] = biological target: T3, GABPA (Homo sapiens, UniProt Q06546 1-454); conditions: protein: recombinant; tags: N-terminal GST; dsDNA, one strand shown
# T3 sequence: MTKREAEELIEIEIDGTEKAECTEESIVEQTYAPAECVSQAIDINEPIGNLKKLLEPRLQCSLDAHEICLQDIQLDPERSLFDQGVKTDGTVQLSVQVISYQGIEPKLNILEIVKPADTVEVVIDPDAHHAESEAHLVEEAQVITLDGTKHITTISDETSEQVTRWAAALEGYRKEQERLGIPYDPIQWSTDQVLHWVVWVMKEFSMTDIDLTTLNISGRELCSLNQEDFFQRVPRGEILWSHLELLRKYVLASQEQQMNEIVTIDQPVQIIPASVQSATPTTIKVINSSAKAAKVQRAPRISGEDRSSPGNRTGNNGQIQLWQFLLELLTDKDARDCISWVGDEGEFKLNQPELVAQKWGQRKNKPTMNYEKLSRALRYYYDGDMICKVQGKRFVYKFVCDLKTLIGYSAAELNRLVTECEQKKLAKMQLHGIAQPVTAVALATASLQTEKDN
# Procedure, shortened: as §1
# [4] = biological target: T4, ERG (Homo sapiens, UniProt P11308 1-479); conditions: protein: recombinant; tags: N-terminal GST; dsDNA, one strand shown
# T4 sequence: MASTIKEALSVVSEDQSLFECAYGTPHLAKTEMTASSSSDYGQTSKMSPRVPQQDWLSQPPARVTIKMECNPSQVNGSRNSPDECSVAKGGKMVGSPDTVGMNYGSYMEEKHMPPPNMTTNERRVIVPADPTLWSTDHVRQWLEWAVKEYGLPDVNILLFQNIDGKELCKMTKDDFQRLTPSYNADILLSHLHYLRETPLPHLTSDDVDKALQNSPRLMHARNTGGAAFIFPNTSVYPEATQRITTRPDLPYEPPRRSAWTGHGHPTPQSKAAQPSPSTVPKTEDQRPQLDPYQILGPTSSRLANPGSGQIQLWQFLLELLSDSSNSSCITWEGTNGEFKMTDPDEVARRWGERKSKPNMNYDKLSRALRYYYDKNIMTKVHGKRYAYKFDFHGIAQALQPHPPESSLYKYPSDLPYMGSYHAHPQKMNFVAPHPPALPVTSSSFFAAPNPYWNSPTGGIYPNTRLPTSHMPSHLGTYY
# Procedure, shortened: as §1
# [5] = biological target: ELF1 (Homo sapiens, UniProt P32519 1-619); conditions: protein: recombinant; tags: N-terminal GST; dsDNA, one strand shown
# ELF1, sequence (P32519 whole entry): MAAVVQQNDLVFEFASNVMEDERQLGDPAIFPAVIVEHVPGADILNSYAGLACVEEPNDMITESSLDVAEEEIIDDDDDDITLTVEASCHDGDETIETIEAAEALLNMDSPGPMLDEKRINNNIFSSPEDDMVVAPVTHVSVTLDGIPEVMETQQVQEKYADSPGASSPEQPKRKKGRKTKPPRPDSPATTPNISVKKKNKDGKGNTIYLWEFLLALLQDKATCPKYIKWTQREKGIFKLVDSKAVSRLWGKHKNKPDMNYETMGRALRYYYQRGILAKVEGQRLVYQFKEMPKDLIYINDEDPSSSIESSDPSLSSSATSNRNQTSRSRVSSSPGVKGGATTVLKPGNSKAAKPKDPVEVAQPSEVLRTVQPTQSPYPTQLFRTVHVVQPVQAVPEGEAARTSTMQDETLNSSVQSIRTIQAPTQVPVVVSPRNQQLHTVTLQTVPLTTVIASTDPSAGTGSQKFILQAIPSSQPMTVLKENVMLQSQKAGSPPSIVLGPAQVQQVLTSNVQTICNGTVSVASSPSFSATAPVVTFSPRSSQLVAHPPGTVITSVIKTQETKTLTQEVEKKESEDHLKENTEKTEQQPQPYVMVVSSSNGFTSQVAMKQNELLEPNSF
# Procedure, shortened: as §1
# [6] = biological target: T5, EHF (Homo sapiens, UniProt Q9NZC4 1-300); conditions: protein: recombinant; tags: N-terminal GST; dsDNA, one strand shown
# T5 sequence: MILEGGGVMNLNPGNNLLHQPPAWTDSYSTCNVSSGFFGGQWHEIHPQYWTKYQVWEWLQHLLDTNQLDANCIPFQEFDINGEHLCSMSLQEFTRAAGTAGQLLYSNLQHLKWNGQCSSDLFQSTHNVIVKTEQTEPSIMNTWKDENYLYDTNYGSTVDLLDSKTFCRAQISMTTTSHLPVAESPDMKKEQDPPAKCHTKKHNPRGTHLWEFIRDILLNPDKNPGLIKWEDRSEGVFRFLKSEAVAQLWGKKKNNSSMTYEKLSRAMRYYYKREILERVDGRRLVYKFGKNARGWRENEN
# Procedure, shortened: as §1
# [7] = biological target: SPI1 (Homo sapiens, UniProt P17947 1-270); conditions: protein: recombinant; tags: N-terminal GST; dsDNA, one strand shown
# Procedure, shortened: as §1
# [8] = biological target: SPIB (Homo sapiens, UniProt Q01892 1-262); conditions: protein: recombinant; tags: N-terminal GST; dsDNA, one strand shown
# SPIB, sequence (Q01892 whole entry): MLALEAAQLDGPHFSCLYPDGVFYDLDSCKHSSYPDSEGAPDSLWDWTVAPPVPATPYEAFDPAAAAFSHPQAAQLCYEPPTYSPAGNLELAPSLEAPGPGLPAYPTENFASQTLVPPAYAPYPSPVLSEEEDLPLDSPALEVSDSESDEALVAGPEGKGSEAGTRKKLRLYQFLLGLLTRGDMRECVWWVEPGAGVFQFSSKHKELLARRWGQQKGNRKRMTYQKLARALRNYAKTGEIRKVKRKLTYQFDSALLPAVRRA
# Procedure, shortened: as §1
# [9] = biological target: T6, ELK3 (Homo sapiens, UniProt P41970 1-407); conditions: protein: recombinant; tags: N-terminal GST; dsDNA, one strand shown
# T6 sequence: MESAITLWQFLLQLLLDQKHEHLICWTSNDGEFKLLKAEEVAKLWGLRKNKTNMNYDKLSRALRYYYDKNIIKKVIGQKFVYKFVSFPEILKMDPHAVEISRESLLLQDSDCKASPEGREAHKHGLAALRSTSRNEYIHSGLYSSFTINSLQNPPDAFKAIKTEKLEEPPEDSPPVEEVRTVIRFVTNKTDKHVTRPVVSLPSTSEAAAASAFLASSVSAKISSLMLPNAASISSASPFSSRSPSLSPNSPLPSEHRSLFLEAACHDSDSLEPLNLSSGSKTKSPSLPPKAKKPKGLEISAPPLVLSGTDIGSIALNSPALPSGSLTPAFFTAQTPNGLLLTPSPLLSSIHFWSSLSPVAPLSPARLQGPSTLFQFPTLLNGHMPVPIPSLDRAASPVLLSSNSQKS
# Procedure, shortened: as §1
# [10] = biological target: T7, FEV (Homo sapiens, UniProt Q99581 1-238); conditions: protein: recombinant; tags: N-terminal GST; dsDNA, one strand shown
# T7 sequence: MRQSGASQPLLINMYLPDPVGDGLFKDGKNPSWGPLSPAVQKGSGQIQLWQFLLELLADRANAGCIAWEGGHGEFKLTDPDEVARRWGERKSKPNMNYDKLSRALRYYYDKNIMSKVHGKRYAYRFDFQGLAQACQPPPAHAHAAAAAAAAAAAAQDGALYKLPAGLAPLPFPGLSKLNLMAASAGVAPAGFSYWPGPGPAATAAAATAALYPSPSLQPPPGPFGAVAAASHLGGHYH
# Procedure, shortened: as §1
# [11] = biological target: ETV5 (Homo sapiens, UniProt P41161 1-510); conditions: protein: recombinant; tags: N-terminal GST; dsDNA, one strand shown
# ETV5, sequence (P41161 whole entry): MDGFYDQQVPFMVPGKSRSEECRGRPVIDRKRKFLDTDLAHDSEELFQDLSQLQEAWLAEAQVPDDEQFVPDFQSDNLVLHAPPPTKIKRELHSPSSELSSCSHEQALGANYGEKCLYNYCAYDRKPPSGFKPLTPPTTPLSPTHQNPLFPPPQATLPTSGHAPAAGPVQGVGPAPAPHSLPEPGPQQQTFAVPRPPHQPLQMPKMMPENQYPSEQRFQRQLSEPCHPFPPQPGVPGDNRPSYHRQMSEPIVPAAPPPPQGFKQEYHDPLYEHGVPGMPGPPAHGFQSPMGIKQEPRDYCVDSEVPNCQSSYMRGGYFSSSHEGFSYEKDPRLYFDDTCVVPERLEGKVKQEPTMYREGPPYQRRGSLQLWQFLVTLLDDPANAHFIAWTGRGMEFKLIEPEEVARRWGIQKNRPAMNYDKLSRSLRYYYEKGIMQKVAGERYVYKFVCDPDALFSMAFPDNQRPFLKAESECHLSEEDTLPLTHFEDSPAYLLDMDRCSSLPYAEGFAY
# Procedure, shortened: as §1
# [12] = biological target: HSF1 (Homo sapiens, UniProt Q00613 1-529); conditions: protein: recombinant; tags: N-terminal GST; chain copies: 3; dsDNA, one strand shown
# HSF1, sequence (Q00613 whole entry): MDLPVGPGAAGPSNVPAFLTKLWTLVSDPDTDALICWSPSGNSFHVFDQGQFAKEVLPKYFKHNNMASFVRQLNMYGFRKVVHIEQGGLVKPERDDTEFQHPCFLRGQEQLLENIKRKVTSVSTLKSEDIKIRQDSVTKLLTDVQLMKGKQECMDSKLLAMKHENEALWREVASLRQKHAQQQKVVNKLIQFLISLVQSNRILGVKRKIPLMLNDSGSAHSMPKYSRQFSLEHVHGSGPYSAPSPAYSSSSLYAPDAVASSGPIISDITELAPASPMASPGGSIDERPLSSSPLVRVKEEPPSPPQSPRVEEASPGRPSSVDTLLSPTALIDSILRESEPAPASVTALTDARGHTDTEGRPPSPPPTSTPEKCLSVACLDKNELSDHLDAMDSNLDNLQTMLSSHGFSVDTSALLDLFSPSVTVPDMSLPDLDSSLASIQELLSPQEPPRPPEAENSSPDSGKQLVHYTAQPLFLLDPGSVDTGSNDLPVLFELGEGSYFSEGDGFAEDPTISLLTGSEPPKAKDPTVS
# Procedure, shortened: as §1
# [13] = biological target: T8, SPIC (Homo sapiens, UniProt Q8N5J4 1-248); conditions: protein: recombinant; tags: N-terminal GST; dsDNA, one strand shown
# T8 sequence: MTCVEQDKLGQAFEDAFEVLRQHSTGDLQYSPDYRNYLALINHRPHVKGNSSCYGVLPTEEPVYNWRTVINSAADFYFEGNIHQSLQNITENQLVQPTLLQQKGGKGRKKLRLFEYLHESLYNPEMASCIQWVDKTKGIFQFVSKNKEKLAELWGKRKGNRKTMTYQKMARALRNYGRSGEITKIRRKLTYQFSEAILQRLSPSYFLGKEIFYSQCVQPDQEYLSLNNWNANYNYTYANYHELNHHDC
# Procedure, shortened: as §1
# [14] = biological target: ELF4 (Homo sapiens, UniProt Q99607 1-663); conditions: protein: recombinant; tags: N-terminal GST; dsDNA, one strand shown
# ELF4, sequence (Q99607 whole entry): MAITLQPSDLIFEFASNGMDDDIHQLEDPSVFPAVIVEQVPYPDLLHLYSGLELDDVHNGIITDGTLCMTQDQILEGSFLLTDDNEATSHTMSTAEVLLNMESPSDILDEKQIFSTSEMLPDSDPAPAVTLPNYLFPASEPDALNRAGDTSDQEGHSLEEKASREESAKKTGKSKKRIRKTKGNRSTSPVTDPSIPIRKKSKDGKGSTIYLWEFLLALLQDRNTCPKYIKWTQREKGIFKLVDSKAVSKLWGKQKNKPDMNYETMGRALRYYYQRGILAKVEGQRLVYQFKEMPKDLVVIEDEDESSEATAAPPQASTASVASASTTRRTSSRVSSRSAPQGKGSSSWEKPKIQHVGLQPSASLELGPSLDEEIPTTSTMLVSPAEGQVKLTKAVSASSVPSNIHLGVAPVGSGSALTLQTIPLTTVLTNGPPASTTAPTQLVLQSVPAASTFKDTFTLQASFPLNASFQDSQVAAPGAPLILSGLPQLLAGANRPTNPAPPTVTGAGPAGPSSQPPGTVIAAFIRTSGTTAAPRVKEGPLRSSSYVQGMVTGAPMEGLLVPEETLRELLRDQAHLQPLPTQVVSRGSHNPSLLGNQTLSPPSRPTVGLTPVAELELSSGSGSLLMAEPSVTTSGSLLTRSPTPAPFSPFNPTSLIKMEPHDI
# Procedure, shortened: as §1
# [15] = biological target: T9, ELK4 (Homo sapiens, UniProt P28324-2 1-405); conditions: protein: recombinant; tags: N-terminal GST; dsDNA, one strand shown
# T9 sequence: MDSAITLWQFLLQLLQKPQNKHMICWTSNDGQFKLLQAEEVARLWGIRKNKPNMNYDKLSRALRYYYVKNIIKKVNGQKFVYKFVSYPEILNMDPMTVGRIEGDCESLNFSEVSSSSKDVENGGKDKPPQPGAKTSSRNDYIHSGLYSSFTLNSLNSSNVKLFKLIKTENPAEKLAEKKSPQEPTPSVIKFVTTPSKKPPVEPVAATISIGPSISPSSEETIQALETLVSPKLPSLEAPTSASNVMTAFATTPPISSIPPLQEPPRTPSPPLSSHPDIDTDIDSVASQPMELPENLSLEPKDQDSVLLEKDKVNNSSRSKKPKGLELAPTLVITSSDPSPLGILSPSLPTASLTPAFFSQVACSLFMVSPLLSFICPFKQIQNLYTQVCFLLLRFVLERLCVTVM
# Procedure, shortened: as §1
# [16] = biological target: T10, ETV2 (Homo sapiens, UniProt O00321 1-342); conditions: protein: recombinant; tags: N-terminal GST; dsDNA, one strand shown
# T10 sequence: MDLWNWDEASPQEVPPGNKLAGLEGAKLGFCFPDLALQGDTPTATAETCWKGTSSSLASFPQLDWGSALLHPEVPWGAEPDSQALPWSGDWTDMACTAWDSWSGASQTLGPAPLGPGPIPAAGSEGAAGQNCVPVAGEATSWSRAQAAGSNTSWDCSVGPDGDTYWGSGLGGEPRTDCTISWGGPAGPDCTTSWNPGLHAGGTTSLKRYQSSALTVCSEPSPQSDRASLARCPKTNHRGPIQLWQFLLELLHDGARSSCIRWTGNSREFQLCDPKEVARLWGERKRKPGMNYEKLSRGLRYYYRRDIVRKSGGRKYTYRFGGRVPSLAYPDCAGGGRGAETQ
# Procedure, shortened: as §1
# [17] = biological target: T11, ELF3 (Homo sapiens, UniProt P78545 1-371); conditions: protein: recombinant; tags: N-terminal GST; dsDNA, one strand shown
# T11 sequence: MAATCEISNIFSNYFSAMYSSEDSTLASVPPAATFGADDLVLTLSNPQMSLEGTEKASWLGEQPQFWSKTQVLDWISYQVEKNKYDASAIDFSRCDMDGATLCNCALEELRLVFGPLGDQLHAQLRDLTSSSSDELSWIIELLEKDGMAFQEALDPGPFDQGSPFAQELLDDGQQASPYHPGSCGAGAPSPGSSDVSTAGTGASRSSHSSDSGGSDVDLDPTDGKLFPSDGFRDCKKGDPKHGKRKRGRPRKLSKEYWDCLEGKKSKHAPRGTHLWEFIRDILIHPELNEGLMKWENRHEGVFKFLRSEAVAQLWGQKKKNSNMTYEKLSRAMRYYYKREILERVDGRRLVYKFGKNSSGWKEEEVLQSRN
# Procedure, shortened: as §1
# [18] = biological target: ETV1 (Homo sapiens, UniProt P50549 1-477); conditions: protein: recombinant; tags: N-terminal GST; dsDNA, one strand shown
# ETV1, sequence (P50549 whole entry): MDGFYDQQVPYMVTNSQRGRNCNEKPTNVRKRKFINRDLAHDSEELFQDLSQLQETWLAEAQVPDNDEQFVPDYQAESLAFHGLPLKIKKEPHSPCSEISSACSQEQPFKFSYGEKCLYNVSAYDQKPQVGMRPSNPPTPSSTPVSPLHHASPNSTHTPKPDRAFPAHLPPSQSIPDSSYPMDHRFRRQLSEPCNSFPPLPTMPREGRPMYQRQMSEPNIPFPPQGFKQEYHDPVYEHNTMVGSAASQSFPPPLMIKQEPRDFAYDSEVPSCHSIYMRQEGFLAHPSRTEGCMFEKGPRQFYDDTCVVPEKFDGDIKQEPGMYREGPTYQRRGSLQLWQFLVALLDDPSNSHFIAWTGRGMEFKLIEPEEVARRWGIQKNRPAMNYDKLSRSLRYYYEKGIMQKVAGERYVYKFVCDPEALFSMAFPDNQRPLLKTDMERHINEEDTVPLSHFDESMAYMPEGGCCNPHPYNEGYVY
# Procedure, shortened: as §1
sequence,measurement,setting,value
TCGTAC,binding signal,[1],"1.13 fold enrichment (6-mer frequency, TF over GST control)"
same,binding signal,[2],"1.13 fold enrichment (6-mer frequency, TF over GST control)"
same,binding signal,[3],"1.18 fold enrichment (6-mer frequency, TF over GST control)"
same,binding signal,[4],"1.06 fold enrichment (6-mer frequency, TF over GST control)"
same,binding signal,[5],"1.14 fold enrichment (6-mer frequency, TF over GST control)"
same,binding signal,[6],"1.14 fold enrichment (6-mer frequency, TF over GST control)"
same,binding signal,[7],"1.06 fold enrichment (6-mer frequency, TF over GST control)"
same,binding signal,[8],"1.04 fold enrichment (6-mer frequency, TF over GST control)"
same,binding signal,[9],"1.11 fold enrichment (6-mer frequency, TF over GST control)"
same,binding signal,[10],"1.13 fold enrichment (6-mer frequency, TF over GST control)"
same,binding signal,[11],"1.13 fold enrichment (6-mer frequency, TF over GST control)"
same,binding signal,[12],"1.06 fold enrichment (6-mer frequency, TF over GST control)"
same,binding signal,[13],"1.09 fold enrichment (6-mer frequency, TF over GST control)"
same,binding signal,[14],"1.14 fold enrichment (6-mer frequency, TF over GST control)"
same,binding signal,[15],"1.03 fold enrichment (6-mer frequency, TF over GST control)"
same,binding signal,[16],"1.22 fold enrichment (6-mer frequency, TF over GST control)"
same,binding signal,[17],"1.22 fold enrichment (6-mer frequency, TF over GST control)"
same,binding signal,[18],"1.18 fold enrichment (6-mer frequency, TF over GST control)"
